High-throughput results as filed in PubChem.
ERG-DNA inh = qHTS for Small Molecule Inhibitors of the ERG Ets/DNA interaction; Potency, µM (highest dose often 76.9 µM), hits mostly inhibitors; 0.028% of 370,000 active; Transcriptional regulator ERG (Homo sapiens), P11308; fluorescence polarization, His-ERG Ets domain / labelled DNA; AID 624246, 2012; active means well fitted inhibition curve with a large enough effect in the polarisation, with a control signal flat; inconclusive means small, poorly fitted or top-dose-only effect, or effect the other way, or a change in a side signal; inactive means no such curve, though single readings can be large or run the other way; the % refers to the polarisation;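 further: polarization taken with two DNA probes labelled with fluorescein and Texas red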
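His-tagged ERG Ets domain (1 uM in the protein solution; 300mM KCl, 50mM Tris-HCl, 1mM EDTA, 1mM DTT, pH 7.5) received compound, then a probe mix of 5 nM fluorescein-DNA and 100nM Texas-615-DNA. Fluorescence polarization was read for both dyes.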
D1 agonist = Allosteric Agonists of the Human D1 Dopamine Receptor: qHTS; HEK293 T-REx D1 cells, calcium flux, agonist mode; activation, % at 2 µM; 1% of 360,000 active; in the data active means activation above about 30%
Target sequence (P21728 whole entry, looked up): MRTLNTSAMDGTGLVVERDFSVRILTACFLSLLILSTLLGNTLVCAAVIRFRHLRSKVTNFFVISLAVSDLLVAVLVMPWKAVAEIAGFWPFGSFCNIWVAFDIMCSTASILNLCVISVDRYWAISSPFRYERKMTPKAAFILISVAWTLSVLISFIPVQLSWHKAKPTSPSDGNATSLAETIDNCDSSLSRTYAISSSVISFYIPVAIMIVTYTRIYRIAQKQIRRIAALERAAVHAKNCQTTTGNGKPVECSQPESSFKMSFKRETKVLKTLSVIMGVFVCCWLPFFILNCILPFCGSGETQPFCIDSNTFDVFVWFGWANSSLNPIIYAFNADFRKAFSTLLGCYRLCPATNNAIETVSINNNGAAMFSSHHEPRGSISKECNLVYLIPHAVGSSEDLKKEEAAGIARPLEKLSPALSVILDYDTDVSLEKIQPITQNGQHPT
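Agonism was scored from calcium flux recorded over 180 s (1 read/s) after pintool compound addition, following a 10-cycle baseline. Cells were inducible force-coupled HEK293 TREx D1, plated overnight at 30 C and loaded with no-wash calcium dye.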
DRD3 antagonist = qHTS of D3 Dopamine Receptor Antagonist: qHTS; max response, negative = inhibition, %; AID 652054, 2013; D3R cells, DiscoveRx beta-arrestin luminescence, antagonist mode; stronger effect = lower value; 2.5% of 360,000 active; in the data active means max response below about -50%; inconclusive means no clear call, values can overlap the other calls
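Cells expressing the human receptor were seeded at 1500 cells/well, incubated overnight at 37 degrees C in 5% CO2, then exposed to library compounds with dopamine controls for 90 minutes at 37 degrees C before luminescent detection.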
D1 potentiator = Potentiators of Human D1 Dopamine Receptor: qHTS; HEK293 TREx D1 cells, calcium flux, dopamine EC20 potentiation; D(1A) dopamine receptor (Homo sapiens), P21728; potentiation, % at 10 µM; 0.036% of 360,000 active; in the data active means potentiation above about 30%
D1 antag = Antagonist of Human D 1 Dopamine Receptor: qHTS. D(1A) dopamine receptor (Homo sapiens), P21728. HEK293 TREx D1 cells, calcium flux, dopamine EC80; stronger effect = lower value. activity change, negative = inhibition, % at 10 µM. 3.2% of 360,000 active; in the data active means activity change below about -30%
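Compound effects on dopamine-evoked calcium signalling were measured in tetracycline-induced HEK293 Trex D1 cells. Dopamine at EC80 followed a 180 s compound pre-read, and fluorescence was tracked kinetically for 180 s more.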
DRD3 agonist = qHTS of D3 Dopamine Receptor Agonist: qHTS; max activation, %; 0.58% of 410,000 active; D(3) dopamine receptor (Homo sapiens), P35462; D3R DiscoveRx beta-arrestin cells, luminescence, 90 min; in the data active means max activation above about 30%
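Cells at 1500/well, incubated overnight, then treated with pinned compounds (dopamine as control) for 90 min at 37 degrees C. DiscoveRx reagent added for 30 - 60 minutes at room temperature; luminescence read.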
Of the large screens only hits and unclear results are named; the others gave an inactive call; ! = a repeat was not active. A selection: hits, their analogues and other compounds. The true share with any hit is near 6.1%.

C[N+]1(CC2COC(c3ccco3)O2)CCCCC1 (stereo unspecified)	D1 antag -32.8
Cc1ccc2nc(-c3ccc(CN4CCC(n5c(=O)[nH]c6ccccc65)CC4)cc3)c(-c3ccccc3)nc2c1	none (no result: ERG-DNA inh, D1 agonist, D1 potentiator, D1 antag)
COc1ccccc1C1CC2CCC(C1OC(C)=O)N2Cc1ccccc1 (stereo unspecified)	DRD3 antagonist -87
O=C1NC(=O)N(Cc2ccccc2)C(=O)C1Cc1ccccc1 (stereo unspecified)	none (no result: D1 agonist, D1 potentiator, D1 antag)
CCOC(=O)C(O)(c1ccc(NC(=S)NC(=O)c2ccc(Cl)cc2Cl)cc1)C(F)(F)F (stereo unspecified)	D1 agonist 44, DRD3 antagonist inconclusive
NC(N)=Nc1ccc2[nH]c3c(c2c1)C[C@@]1(O)[C@H]2Cc4ccc(O)c5c4[C@@]1(CCN2CC1CC1)[C@H]3O5	DRD3 antagonist -61
CNC(C)Cc1ccccc1Sc1ccc(O)cc1 (stereo unspecified)	DRD3 antagonist -72.8, D1 antag -58.8
CCN(CC)S(=O)(=O)c1ccc(NN=C(C#N)C#N)cc1	D1 agonist 36.5
NC(Cc1ccc(F)cc1)c1csc(Nc2ccccn2)n1 (stereo unspecified)	none (no result: ERG-DNA inh, D1 agonist, D1 potentiator, D1 antag)
Cc1ccccc1C1=NCC(=O)N(CC(=O)NCc2ccco2)c2sc3c(c21)CCCC3	none (no result: ERG-DNA inh)
COCCNC(=O)Cn1cc(/C=C2\C(=O)NC(=O)N(c3cccc(C)c3C)C2=O)c2ccccc21	DRD3 antagonist inconclusive
C#CC[N+]1(C)C2CCC1CC(O)C2 (stereo unspecified)	none
NC1=NC(=O)C(c2ccccc2)O1 (stereo unspecified)	none (no result: ERG-DNA inh, DRD3 antagonist)
Oc1ccc2c3c1O[C@H]1[C@@H](O)CC[C@@]4(O)[C@@H](C2)N(CC2CCC2)CC[C@]314	none
Cc1cc(C=C(C#N)C#N)ccc1N1CCCC1	ERG-DNA inh inconclusive, D1 agonist 50.9
COC(=O)C(O)(c1ccc(NC(=S)NC(=O)c2ccc(Cl)cc2Cl)cc1)C(F)(F)F (stereo unspecified)	D1 agonist 31, DRD3 antagonist inconclusive, D1 antag -32 (no result: ERG-DNA inh)
C[C@]12CCC(=O)C=C1CC[C@@H]1C2CC[C@]2(C)C(=O)CCC12 (stereo partly specified)	none
COc1ccc2[nH]c(C)c(CCNCc3cccnc3)c2c1	ERG-DNA inh inconclusive, D1 agonist 34
COC(=O)C(O)(c1ccc(NC(=O)NC2CCCCC2)cc1)C(F)(F)F (stereo unspecified)	none
COc1cc(CN2CC=C(c3ccc(F)cc3)CC2)cc(OC)c1	DRD3 antagonist -87.5
NCCc1cc(O)c(O)cc1O	ERG-DNA inh inconclusive, DRD3 antagonist -68.2! (no result: D1 agonist, D1 potentiator, D1 antag)
CCCN1CC[C@@H]2c3cc(O)ccc3CC[C@@H]21	DRD3 agonist 51.0
NC(Cc1cc(O)c(O)cc1O)C(=O)O (stereo unspecified)	none (no result: ERG-DNA inh, DRD3 antagonist, DRD3 agonist)
CCOP(=O)(OCC)OCC	DRD3 antagonist -110.1 (no result: D1 antag)
CC(C)(C)n1nnnc1C(c1cc2ccccc2o1)N1CCC2(CC1)C(=O)NCN2c1ccccc1 (stereo unspecified)	DRD3 antagonist -98.9 (no result: ERG-DNA inh, D1 agonist, D1 potentiator, D1 antag)
COC(=O)[C@H]1[C@@H](OC(=O)c2ccccc2)C[C@@H]2CC[C@H]1N2C	none (no result: ERG-DNA inh, D1 agonist, DRD3 antagonist, D1 potentiator, D1 antag)
O=c1[nH]c2ccccc2n1C1CCN(Cc2ccc(-c3nc4ccccc4nc3-c3ccccc3)cc2)CC1	DRD3 antagonist -92 (no result: ERG-DNA inh, D1 agonist, D1 potentiator, D1 antag)
CCOC(=O)C(O)(c1ccc(NC(=O)Oc2ccccc2)cc1)C(F)(F)F (stereo unspecified)	DRD3 antagonist inconclusive
O=S(=O)(c1ccc(F)cc1)N1CCCCC1c1cccnc1 (stereo unspecified)	none
